Source: PubChem (several laboratories)
Hits are enriched below; roughly 1.9% of the tested compounds scored in any of these assays.
S1P1 ag-PAM – agonists and agonism potentiators of human S1P1 receptor. AID 449. activation, % at 9.5 µM. P21453. 0.57% of 56,000 active. S1P1 CRE-bla cells, forskolin, beta-lactamase FRET, potentiator mode; S1P1 agonist co-added at EC20, 2 nM; 100% = saturating reference agonist, 0% = basal;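 active = activation above a cutoff set at the mean activation of all tested compounds plus 3 SD, cut at about 54% in these data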;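 also: forskolin at 4 µM as EC80 and the EC20 agonist is SEW2871; 100% = SEW2871 at its EC100 plus forskolin at EC80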
Target sequence (P21453 whole entry, looked up): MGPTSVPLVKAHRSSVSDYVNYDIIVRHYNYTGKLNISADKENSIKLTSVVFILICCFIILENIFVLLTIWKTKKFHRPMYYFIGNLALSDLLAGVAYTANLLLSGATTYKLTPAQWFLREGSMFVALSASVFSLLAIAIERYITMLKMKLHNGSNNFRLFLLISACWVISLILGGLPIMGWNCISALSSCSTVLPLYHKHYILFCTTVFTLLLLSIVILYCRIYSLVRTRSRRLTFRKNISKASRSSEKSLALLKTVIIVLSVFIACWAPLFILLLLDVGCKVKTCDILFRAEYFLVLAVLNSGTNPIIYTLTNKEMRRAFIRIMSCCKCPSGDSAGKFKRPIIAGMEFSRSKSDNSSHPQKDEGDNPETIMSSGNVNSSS
BAP1 inh – inhibitors of human BAP1 deubiquitinase | recombinant BAP1, Ub-AMC hydrolysis fluorescence kinetic; stronger effect = lower value | activity remaining (% of control), % at 20 µM | 0.48% of 72,000 active | AID 436;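 active = activity remaining at or below 50% of control, provided the compound also passes the data quality filters; inactive = the rest, including low values that fail the filters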;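 also: 100% = DMSO wells rate and 0% = substrate alone blank rate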
Hsp90 inh – displaces geldanamycin probe from tumor Hsp90. NCI-N417 lysate Hsp90, Cy3B-geldanamycin FP displacement. P07900. inhibition, % at 30 µM. 0.35% of 64,000 active;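 active = inhibition above 50%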;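 also: 0% = tracer plus lysate wells and 100% = tracer alone without lysate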
TNAP act mid DEA – activators of human TNAP at intermediate phosphate acceptor. activation factor at 20 µM. 64,000 tested, under 10 active. purified TNAP, CDP-star luminescence, 100 mM DEA, 30 min; stronger effect = higher value; scale: 0 levamisole-inhibited, 1 vehicle-only enzyme;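 active = activation factor of at least 2 at 20 µM, relative to controls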
SKBR3 24h inh – SK-BR-3 proliferation inhibitors; SK-BR-3 viability, CellTiter-Glo ATP luminescence, 24 h; stronger effect = lower value; 0.47% of 41,000 active; viability, % at 10 µM;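 active = viability at or below the median of all test compounds minus 3 SD, in both replicates if run twice, cut at about 45% in these data; inconclusive = duplicate replicates that disagree with each other; inactive = viability above that cutoff in every replicate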;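 also: 100% = median untreated cell wells and 0% = median positive control drug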
HER2 expr 66K – lowers expression of human Her2 kinase | P04626 | SKBR-3 HER2 protein level, AlphaScreen, 18-24 h; stronger effect = lower value | HER2 level % of control, % at 10 µM | 0.69% of 65,000 active | AID 645;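 active = HER2 level under 5% of the carrier-only control; inconclusive = no clear call, values can overlap the other calls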;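 also: 100% = DMSO carrier and 0% = 500 nM PU-H71 HSP90 inhibitor; lower value means stronger loss of Her2 protein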
BAP1 inh confirm – BAP1 (human) enzyme inhibition, confirmed; shares compounds with BAP1 inh; purified BAP1, Ub-ethyl ester hydrolysis, HPLC; stronger effect = lower value; % of control activity, % at 20 µM; 8% of 310 active; AID 753;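 active = percent of control activity at or below 60%; inconclusive = HPLC trace unusable from injection failure or solvent front hiding peaks; inactive = the rest, plus ubiquitin peak ratio over a set limit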
Active calls of the source: *; i = inactive; u = inconclusive; x = not tested or not shown.

SMILES | S1P1 ag-PAM | BAP1 inh | Hsp90 inh | TNAP act mid DEA | SKBR3 24h inh | HER2 expr 66K | BAP1 inh confirm
COc1cc(NC(=O)c2cc3ccccc3o2)c(OC)cc1Br | -27.4 | 47.8* | -4.4 | 0.9 | x | 65.2 | 134.2
Cc1ccccc1OCc1nc(-c2ccc(NC(=O)c3ccco3)cc2)no1 | x | 59.6 | -7.0 | 0.9 | x | 91.5 | x
CSc1nc2c(cnn2-c2ccc(C)c(C)c2)c(=O)[nH]1 | -18.8 | 48.3* | -1.8 | 0.9 | x | 38.1 | u
O=C(CSc1nncc2ccccc12)N1CCOCC1 | 5.5 | 107.6 | 2.7 | 1.1 | x | 117.7 | x
Cc1cc(C(=O)CSc2nnc(-c3cccs3)o2)c(C)n1-c1ccccc1 | 100.9* | 112.6 | -3.3 | 0.9 | x | 89.4 | x
COc1ccc(S(=O)(=O)N2CCC(C(=O)NCc3ccco3)CC2)cc1 | x | 76.8 | -5.9 | 0.8 | 99.9 | 121.2 | x
COc1ccccc1-c1c(C)nn2c(N3CCN(c4ccccc4OC)CC3)cc(C)nc12 | -7.1 | 46.1* | -0.9 | 0.9 | x | 74.7 | 105.1
CCc1nnc(NC(=O)C2Cc3ccccc3C(=O)O2)s1 (stereo unspecified) | -19.4 | 105.2 | -3.5 | 1 | x | 112.4 | x
CCN(CC)S(=O)(=O)c1ccc(Cl)c(C(=O)Oc2cccnc2)c1 | -5.5 | 105.3 | -3.3 | 1 | x | 85.7 | x
Cc1ccc(NS(=O)(=O)c2ccc3c(c2)c(=O)n(C)c(=O)n3C)cc1F | x | 85.2 | -0.8 | 0.9 | x | 96.3 | x
CCCc1ccc(Oc2cn[nH]c2-c2ccc(O)c(C)c2O)cc1 | 58.1* | 39.1* | -1.4 | 1 | 150.7 | 45.5 | 58.8*
Cc1csc(SCCn2c(Br)nc3c2c(=O)[nH]c(=O)n3C)n1 | -11.2 | 111.2 | -6.5 | 0.9 | 92.8 | 93.1 | x
COc1ccc(S(=O)(=O)N2CCC(NC(=O)Nc3ccc(C)cc3)CC2)cc1 | 11.6 | 96.4 | 0.0 | 0.9 | 109.6 | 93.4 | x
Cc1cc(C(=O)Nc2ccc(C(=O)O)cc2)c(-c2ccccc2)o1 | -15.2 | 99.9 | -7.2 | 1 | 126.1 | 96.4 | x
O=C(CSc1ccc2nnc(-c3cccs3)n2n1)N1CCOCC1 | -15.1 | 91.2 | -3.2 | 0.9 | x | 110.5 | x
Cc1ccc2cc(CN(Cc3ccc4c(c3)OCO4)Cc3nnnn3Cc3ccco3)c(=O)[nH]c2c1C | -8.3 | 49.4* | 1.5 | 0.9 | 86.5 | 63.5 | 94.4
CCC(C)(C)n1nnnc1CN(Cc1cc2cc(OC)ccc2[nH]c1=O)C1CCCC1 | -21.0 | 39.1* | -2.5 | 0.9 | x | 131.3 | 129.7
Cc1cc(NC(=O)c2cn(C3CCCCC3)c(=O)c3c2c2ccccc2n3C)no1 | 9.8 | 45.2* | -2.4 | 0.9 | x | 90.3 | 102.5
COC(=O)c1sc2nc(CN3CCOCC3)nc(N3CCOCC3)c2c1C | -3.5 | 78.0 | -7.7 | 1 | 103.0 | 98.4 | x
Fc1ccc(-c2nnc(-c3ccc(Cl)cc3Cl)o2)cc1 | -1.1 | 84.2 | 2.6 | 0.9 | x | 57.2 | x
CC(=O)Nc1ccc(SCC(=O)c2cc(C)n(Cc3cccs3)c2C)cc1 | 12.6 | 87.0 | -0.1 | 0.9 | x | 90.0 | x
CCOC(=O)c1sc(NC(=O)c2noc3c2CCCC3)c(C(=O)OCC)c1C | 0.3 | 38.2* | -1.9 | 0.8 | x | 80.2 | i
CCOc1ccc2nc(NC(=O)CN3CCC(n4nnc5cc(F)ccc54)CC3)sc2c1 | 14.2 | 36.2* | -0.7 | 1 | 101.5 | 65.7 | 97.7
Cc1ccc(NS(=O)(=O)c2cc(C(=O)Nc3cccc([N+](=O)[O-])c3)ccc2Br)cc1 | x | 63.0 | x | x | x | x | x
Cc1ccc(C23CC4CC(CC(CN=Cc5ccc([N+](=O)[O-])cc5)(C4)C2)C3)cc1 | x | 106.5 | x | x | x | x | x
SMILES | S1P1 ag-PAM | BAP1 inh | Hsp90 inh | TNAP act mid DEA | SKBR3 24h inh | HER2 expr 66K | BAP1 inh confirm
c1cn2c3c(n1)CCCc3c1cc(C3CCCCC3)ccc12 | x | 62.2 | x | x | x | x | x
Cc1ccc(Cl)cc1N1CCN(C(c2ccc(C#N)cc2)c2nnnn2C2CCCC2)CC1 (stereo unspecified) | -3.3 | 30.3* | 1.8 | 0.9 | 97.3 | 84.8 | 68.0
Cc1ccc(NC(=O)N2CCC(C(=O)NCCC3=CCCCC3)CC2)cc1 | -4.1 | 30.6* | -0.1 | 0.9 | 93.6 | 102.7 | 67.3
COc1ccc(NC(=O)c2c(NC(=O)CNCc3ccco3)sc3c2CCC3)c(OC)c1 | -35.6 | 48.5* | -1.5 | 1 | 91.5 | 117.1 | u
Clc1cccc(Cl)c1Cn1cnc2c(N3CCCCCC3)ncnc21 | x | 63.9 | 1.7 | 0.9 | 95.7 | 86.3 | x
CCOc1cc2[nH]c(=O)n(Cc3cccc(OC)c3)c(=O)c2cc1OCC | -7.2 | 48.3* | -1.7 | 1 | x | 65.2 | 103.9
COc1ccccc1C(c1nnnn1CCc1ccccc1)N1CCN(c2ccccc2)CC1 (stereo unspecified) | -42.5 | 49.6* | 0.0 | 0.9 | 94.9 | 172.2 | 89.1
CCNC(=O)c1c(N)sc2c1CCCCC2 | -3.6 | 79.2 | -12.0 | 0.9 | 111.7 | 94.7 | x
Cc1csc(NC(=O)CSc2nnc(-c3cccs3)n2C)n1 | -1.5 | 98.5 | -0.9 | 0.9 | 123.1 | 116.8 | x
O=C(CSc1nnc(-c2c[nH]c3ccccc23)o1)N1c2ccccc2CCc2ccccc21 | 56.5 | 46.0* | 1.9 | 1 | 103.8 | 88.3 | 93.7
Cc1ccc(-n2nnnc2SCC(=O)Nc2cccc(NC(=O)c3ccco3)c2)cc1C | 2.3 | 43.3* | -5.0 | 0.9 | 104.0 | 117.7 | 91.8
O=C(c1ccco1)[C@@H]1[C@@H]2C(=O)N(c3ccc(F)cc3)C(=O)[C@@H]2C2c3ccccc3C=CN21 (stereo partly specified) | -1.7 | 51.0 | -16.0 | 0.9 | 102.4 | 110.6 | x
NC1=CC(=O)c2cccc3cccc1c23 | -6.6 | 44.8* | 21.9 | 0.9 | 149.2 | 82.1 | 139.4
O=C(O)c1c(-c2ccccc2)c2oc3ccccc3c2[nH]c1=O | -72.7 | 46.4* | -2.2 | 0.9 | 84.1 | 69.2 | 115.4
CCn1c(=O)cc(OCC(=O)Nc2nc(C)cs2)c2ccccc21 | -26.9 | 96.1 | -0.3 | 0.9 | x | 88.2 | x
c1ccc(-n2cnnc2SCc2nc3ccccc3s2)cc1 | 3.6 | 48.4* | -10.7 | 0.9 | x | 92.4 | 110.5
Cn1c(=O)oc2cc(S(=O)(=O)N3CCOCC3)ccc21 | -3.1 | 97.1 | -0.5 | 0.8 | x | 94.5 | x
